The panel holds about 79,000 compounds, 15% with a hit somewhere; the sample as a whole holds those more often. Values without a mark were called inactive. The source made the active and inactive calls. Rule as the data show it: active = growth inhibition above about 70%; inactive = the rest.
Assay: NCI Yeast Anticancer Drug Screen. Data for the mgt1 strain (AID 153)
Conditions: S. cerevisiae mgt1 mutant growth inhibition; at 33.0 µM; active compounds read high
Method in brief: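 In the mgt1 strain, test compounds were added and growth inhibition was determined relative to vehicle-treated controls.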

Row | Compound | growth inhibition
1 | CCC/C(Cl)=N\OC(=O)Nc1cccc(C(F)(F)F)c1 | 78% (active)
2 | [O-][n+]1c2ccc(O)cc2nc2ccc(Cl)cc21 | 65%
3 | Clc1ccccc1C1OC1c1ccccc1Cl (centres undefined) | -35%
4 | c1ccc2c(c1)c1ncccc1c1nccnc21 | -2%
5 | CC(=O)Nc1ccc2c(c1)C(=Nc1ccc(C(=O)O)cc1)c1ccccc1-2 | 3%
6 | COc1ccc(OC)c2cc3ccccc3cc12 | 18%
7 | COc1cc(C2c3cc4c(cc3OC(NNc3ccccc3)C2C)OCO4)cc(OC)c1OC (centres undefined) | 82% (active)
8 | O=C1c2cc([N+](=O)[O-])ccc2-c2cccc(F)c21 | 20%
9 | CCCCCCCCCCCC(=O)N(C)C | 23%
10 | CCCCCCCCCCCC1=C(O)C(=O)C=C(O)C1=O | 89% (active)
11 | Cc1ccc(CSC(N)=Nc2ccccc2)cc1C | 14%
12 | CCCCCCCCCCC1CCC(=O)O1 (centres undefined) | 8%
13 | O=[N+]([O-])c1cc(CCl)ccc1CCl | 90% (active)
14 | Nc1ccc2c(c1)C(=O)c1cccc(N)c1C2=O | 63%
15 | CCCCCCCCCCNC(=O)OCC | 28%
16 | CC1=C(C)Cc2c(O)ccc(O)c2C1 | -1%
17 | COc1ccc2c(c1)C(=O)c1ccccc1C2 | 7%
18 | CCC(=O)OCCn1c2nc(=O)[nH]c(=O)c-2nc2cc(C)c(C)cc21 | 75% (active)
19 | O=C(OCCN1CCCCCC1)C(c1ccsc1)C1CCCCC1 (centres undefined) | 36%
20 | Oc1c(Br)cc(Br)cc1C1CCCCC1 | 97% (active)

Row | Compound | growth inhibition
21 | CC1(C)[C@@H]2CC[C@]1(C)[C@H](OC(=O)CSC#N)C2 | 90% (active)
22 | S=C(N/N=C(/c1ccccc1)c1ccccn1)N1CCCCCC1 | -18%
23 | Cc1ccc2[nH]c3c(C)c4cc[n+](C)cc4c(C)c3c2c1 | 47%
24 | CNC(=O)OCc1c(COC(=O)NC)c(-c2ccc(-c3ccccc3)cc2)n(C)c1C | 2%
25 | COc1ccccc1/C=C1\Sc2scc(-c3cccc([N+](=O)[O-])c3)[n+]2C1=O | 94% (active)
26 | O=[N+]([O-])c1ccc2c(c1)C(N1CCN(CCO)CC1)Cc1ccc(F)cc1S2 (centres undefined) | -4%
27 | Cc1ccc(CCC2=CCCc3c2ccc2ccccc32)cc1 | -8%
28 | O=[N+]([O-])c1cccc2nccc(NCCCO)c12 | 5%
29 | Cc1ccc(-n2cc(-c3ccc(Cl)cc3)c(C#N)c2N)cc1 | -41%
30 | Cc1ccc(S/N=C\c2ccccc2O)cc1 | 7%
31 | O=C(O)C1OC1(c1cccc(Cl)c1)c1ccccc1Cl (centres undefined) | 67%
32 | NC(=S)N/N=C\c1nccc2ccccc12 | 97% (active)
33 | Clc1cccc(C(Nc2nncs2)Nc2nncs2)c1Cl | 12%
34 | O=C(OCC=C1CCCC1)c1cc([N+](=O)[O-])cc([N+](=O)[O-])c1 | 95% (active)
35 | O=C(Nc1ccccc1)C(=O)C(C(=O)c1ccccc1)C(c1ccccc1)c1ccccc1 (centres undefined) | 8%
36 | N#CN1C2CCC1CC(=O)C2 | -11%
37 | COc1ccccc1C(=O)OCC1CCCN2CCCCC12 (centres undefined) | 91% (active)
38 | CCNc1nnc(CSc2nc(-c3ccccc3)c(-c3ccccc3)[nH]2)s1 | 87% (active)
39 | O=C1c2ccccc2-c2n[nH]c3cccc1c23 | 27%

From PubChem BioAssay (NCI)
